Assay outcomes (PubChem BioAssay)
G9a inh = inhibitors of human histone lysine methyltransferase G9a; G9a H3K9 monomethylation, AlphaScreen, 2 h; hit rate 8.8% among 350,000; Potency, µM (doses to about 102 µM), inactives show at the highest dose activity, negative = inhibition, usual class: inhibitors; AID 504332; Q96KQ7; further: on the % scale 0 is the no-effect control and ±100 the full control effect; nearly all actives have a fitted effect of over 75% in size
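Compounds were preincubated with 20 nM G9a for 15 min, after which biotinylated H3K9 peptide (500 nM) and SAM (20 uM) started a 2 h room-temperature reaction. Monomethylated product was quantified by antibody-based AlphaScreen chemiluminescence.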
JMJD2A Tudor inh = JMJD2A Tudor domain (human) inhibition | O75164 | AlphaScreen JMJD2A-Tudor / H3K4me3 peptide binding | Potency, µM (top dose mostly 114 µM), for inactives: top-dose activity change, negative = inhibition, most hits filed as inhibitors | hit rate 4.4% among 390,000; further: on the % scale 0 is the no-effect control and ±100 the full control effect; nearly all actives have a fitted effect of over 50% in size
GLS inhibitor = blocks human kidney-isoform glutaminase activity. Potency, µM (highest dose often 45.5 µM), for the others: top-dose activity change, negative = inhibition, usual class: inhibitors. hit rate 0.21% among 410,000. GLS enzymatic activity, qHTS titration. AID 624170; further: on the % scale 0 is the no-effect control and ±100 the full control effect
Target sequence (O94925 whole entry, looked up, canonical isoform): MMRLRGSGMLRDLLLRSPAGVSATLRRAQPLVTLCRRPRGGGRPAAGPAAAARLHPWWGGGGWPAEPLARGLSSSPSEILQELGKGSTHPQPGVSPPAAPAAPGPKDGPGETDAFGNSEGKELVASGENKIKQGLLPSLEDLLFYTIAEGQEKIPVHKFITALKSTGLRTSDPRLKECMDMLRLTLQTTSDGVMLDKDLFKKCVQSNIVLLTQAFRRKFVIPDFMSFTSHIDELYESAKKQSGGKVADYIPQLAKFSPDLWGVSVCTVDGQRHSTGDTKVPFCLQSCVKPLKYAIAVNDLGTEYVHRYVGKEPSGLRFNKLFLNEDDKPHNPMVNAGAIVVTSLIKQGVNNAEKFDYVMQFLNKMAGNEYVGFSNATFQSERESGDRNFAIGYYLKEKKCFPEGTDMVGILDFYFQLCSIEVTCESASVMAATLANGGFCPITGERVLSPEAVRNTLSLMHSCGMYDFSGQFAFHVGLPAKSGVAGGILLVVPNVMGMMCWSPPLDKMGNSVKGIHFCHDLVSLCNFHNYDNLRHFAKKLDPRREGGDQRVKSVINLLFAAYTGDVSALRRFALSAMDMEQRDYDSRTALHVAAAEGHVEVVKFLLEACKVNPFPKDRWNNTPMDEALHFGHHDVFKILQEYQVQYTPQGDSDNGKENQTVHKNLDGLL
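Read-out is an Amplex red fluorescence increase coupled through glutamate oxidase and HRP, measured before and after 30 min room-temperature incubation. hKGA is in 45 mM KH2PO4 (pH 8.2) with 0.02% Tween-20; glutamine added as 1mM solution.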
HP1b binding inh = blocks HP1-beta chromodomain binding to methylated histone tails | Potency, µM (top dose mostly 114 µM), for inactives: at the highest dose activity change, negative = inhibition, hits mostly inhibitors | AlphaScreen HP1-beta / biotin-H3K9me3 peptide binding | hit rate 0.56% among 390,000 | P83916; further: nearly all actives have a fitted effect of over 70% in size
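HP1-beta protein (50 nM final) preincubated 30 min at room temperature with biotinylated H3(1-18)K9me3 peptide (50 nM) in PBS pH 7.4, 0.01% Tween-20, then compound added for 30 min. AlphaScreen streptavidin donor/nickel chelate acceptor beads (10 ug/mL final), 30 min dark, luminescence read.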
BAZ2B block = BAZ2B (human) inhibition | Potency, µM (series often up to 114 µM), for the others: at the highest dose activity change, negative = inhibition, hits mostly inhibitors | hit rate 4.4% among 360,000 | AlphaScreen BAZ2B-H3K14Ac peptide displacement; further: on the % scale 0 is the no-effect control and ±100 the full control effect; nearly all actives have a fitted effect of over 60% in size
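In this displacement format the biotinylated H3(5-23) peptide acetylated at Lys14 serves as ligand at 50 nM, with BAZ2B at 50 nM in PBS pH 7.4 containing 0.01% Tween-20. Donor and acceptor beads are 10 ug/mL final.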
An asterisk follows results filed as active; u = inconclusive; x = no result given; ! = not confirmed by another sample; [ ] = dose if it differs, or a comment. This is a sample that favours compounds with a hit; in the whole collection about 10% have one here. The call rests on the fitted dose curve; in most records, active means well fitted curve in the direction sought with a large enough effect; inconclusive means small, poorly fitted or top-dose-only effect, or another doubt; inactive means no such curve, though single readings can be large; an effect the other way counts as inactive or inconclusive. Potency means the concentration at half of the fitted maximal effect.

SMILES	G9a inh	JMJD2A Tudor inh	GLS inhibitor	HP1b binding inh	BAZ2B block
Cc1cccc(NC(=O)CSc2nnc(C)c(=O)n2N)c1	17.5%	-4.2%	-12.2%	20.9%	x
COc1ccc2c(c1)C(C)CC(C)(C)N2C(=O)Nc1ccccc1 (stereo not given)	22.4µM*	-0.3%[57.1 µM]	u	5.7%	u
C=CCOC(=O)C1=C(C)N=c2s/c(=C3\C(=O)N(CC(=O)O)c4ccccc43)c(=O)n2C1c1ccc(OC)cc1 (stereo not given)	8.91µM*	u	22.4µM*	-18.9%	u
O=C(COc1ccccc1)NCC(=O)Nc1cccc(S(=O)(=O)NC2=NCCC2)c1	15.7%	-9.1%	-7.4%	31.9%	x
Cc1oc2c(C)c3oc(=O)c(CCC(=O)N4CCCCC4)c(C)c3cc2c1C	-2.4%[59 µM]	-14.5%	-2.7%	30.7%	-2.8%
Cc1nnc(SCC(=O)NC(=O)Nc2ccc3c(c2)OCCO3)n1N	x	-11.9%	5.9%	20.2%	1.8%
Cc1ccc(C(=O)c2cn(Cc3cccc(C)c3)c3nc(C)ccc3c2=O)cc1	-27.2%[59 µM]	-12.3%	-4.4%	28.2%	-16.7%
CCN1/C(=C/c2sc(-c3ccccc3C)c[n+]2C)Sc2ccccc21	11.2µM*	u	-10.1%	-12.4%	-22.2%
O=C(c1ccco1)N1CCN(C2CCCC2)CC1	u	3.16µM*	4.9%	u	-3.9%
C[C@H]1CN(S(=O)(=O)c2c(F)cccc2F)CCN1S(=O)(=O)c1ccc2c(c1)OCCO2	x	-10.1%	-2.7%	38.4%	x
c1ccc(-c2nc(NCCCn3ccnc3)c3oc4ccccc4c3n2)cc1	17.8µM*	u	2.4%	-19.6%	44.7µM*
CCCC(c1nnnn1CS(=O)(=O)c1ccc(C)cc1)N1CCN(C2CCCC2)CC1 (stereo not given)	50.1µM*	u	8.0%	-13.6%	-25.0%
CC(C(=O)NC(=O)NC1CCCCC1)N(C)CC(=O)Nc1ccc(F)c(F)c1F (stereo not given)	4.8%	-22.1%	-2.3%	5.9%	11.2%
CCOC(=O)N1CCN(C(=S)NC(=O)c2ccnn2C)CC1	20µM*	u	5.3%	-10.5%	-27.9%
O=c1c(-c2ccco2)[n+]([O-])c2ccccc2n1OCc1ccccc1	6.31µM*	50.1µM*	1.7%	u	28.9%
Cc1ccc(S(=O)(=O)Nc2ccc3cc([N+](=O)[O-])ccc3c2[N+](=O)[O-])cc1	x	u	u	-16.4%[57 µM]	x
OCCOc1ccc(CN2CCN(CCCc3ccccc3)C(CCO)C2)cc1 (stereo not given)	x	-15.0%	-7.0%	34.2%	-3.5%
CC(C)c1cc(CNC(=O)c2ccc(OC3CCN(Cc4ccccn4)CC3)cc2)on1	u	44.7µM*	-12.2%	1.6%	56.2µM*
OC[C@H](O)[C@H](O)[C@@H](O)[C@@H](O)[C@@H]1SC(c2ccccc2)=NN1c1ccccc1	11.2µM*	u	-5.0%	7.9%	-28.3%
CC(=Cc1ccccc1)C=C1SC(=S)N(CCCC(=O)Nc2ccc(C(=O)O)c(O)c2)C1=O	x	x	23.1%	x	x
Cc1ccc(-n2c3c(c(=O)[nH]c2=O)C(NS(=O)(=O)c2ccc(Cl)cc2)(C(F)(F)F)C(=O)N3)cc1 (stereo not given)	50.1µM*!	-10.7%	-4.8%	25.1%	-3.7%
O=c1cc(-c2ccccc2)cc(-c2ccccc2)n1CCCO	16.3%[2.33 µM]	-19.6%	1.9%	12.6%	-3.2%
O=C(NCc1ccc(F)cc1)c1ccc(NC(=O)N2CC3CCCN3c3ccccc32)cc1 (stereo not given)	18.0%[59 µM]	u	25.8%	-8.9%	8.2%
CC(=O)Nc1cccc(NC(=O)c2ccc(C)c([N+](=O)[O-])c2)c1	-36.6%	-5.7%	0.2%	7.4%	-16.8%
O=C(c1ccc2nsnc2c1)N1CCN(c2ccc([N+](=O)[O-])cc2)CC1	-44.2%	-10.5%	11.0%	20.9%	-26.6%
SMILES	G9a inh	JMJD2A Tudor inh	GLS inhibitor	HP1b binding inh	BAZ2B block
Cc1cc(C)cc(OCCSc2nc(-c3ccc(C(C)(C)C)cc3)nc3cc(=O)[nH]n23)c1	-10.0%[59 µM]	-35.7%	3.6%	3.1%	-17.2%
CCOc1ccc(OCC)c(NC(=O)c2cc(S(=O)(=O)N3CCc4ccccc43)cn2C)c1	1.7%[59 µM]	-8.2%	0.2%	31.8%	0.9%
O=C(c1ccc(-c2cccc(C(F)(F)F)c2)o1)N1CCCCCCC1	50.1µM*	19.2%	0.1%	-8.7%	-8.8%
COc1cc(/C=N/N=C2/SCC(=O)N2c2ccc(O)cc2)ccc1O	-17.2%	8.91µM*	u	-10.4%	-9.8%
COC(=O)c1ccc(N2CCOCC2)c(NC(=O)Nc2cccc(OC)c2)c1	44.7µM*	-8.3%	-11.5%	-1.6%	4.7%
O=[N+]([O-])c1ccc2c(c1)C(=Nc1ccccc1)c1ccccc1-2	x	31.6µM*	-9.2%	u	x
CCCCn1c(SCC(=O)N2CCN(c3ccccc3)CC2)nc2ccsc2c1=O	39.8µM*	-34.8%	-2.0%	29.4%	-31.0%
CN(C)C(=O)c1ccc(-c2cc(NCc3ccccc3)ncn2)cc1	-6.5%[0.501 µM]	x	x	x	x
O=C(NCc1ccc2[nH]c3c(c2c1)CCCC3)c1ccc(S(=O)(=O)N2CCCCC2)cc1	70.8µM*	-21.1%	6.8%	7.1%	-32.4%
CN(C)S(=O)(=O)c1ccc(C(=O)Nc2nnc(-c3ccco3)o2)cc1	-4.2%	89.1µM*	4.0%	11.4%	79.4µM*
O=C(CSc1nc2ccc(NC(=O)C3CCCCC3)cc2s1)NCC1CCCO1 (stereo not given)	44.7µM*	-27.6%	9.7%	43.5%	-0.8%
c1cnc2ccc(-c3ccc4ncccc4c3)cc2c1	22.3%[0.501 µM]	-25.7%	0.8%	37.6%	0.4%
COc1ccccc1NC(=O)c1ccc(NC(=O)c2ccco2)cc1	u	-3.4%	0.0%	30.8%	0.1%
COc1ccc(NC(=O)c2ccco2)cc1NC(=O)c1ccco1	9.3%	-13.6%	2.3%	45.4%	1.8%
CCNC(=O)C1(C)CCN(C(=O)c2c(F)cccc2F)C1 (stereo not given)	x	x	0.2%	x	x
CCC1C(=O)C[C@H]2CCN3C(=O)CCCC1C23 (stereo not given in full)	13.7%[135 µM]	-15.1%	-2.7%	56.1%	x
CCC[C@H]1C[C@H](C(=O)N[C@@H]([C@H]2O[C@@H](SC)[C@@H](O)[C@@H](O)[C@@H]2O)[C@H](C)Cl)N(C)C1	-16.7%[12.7 µM]	x	-14.8%	x	x
O=C1NN=C2CCCCCCCCCCC12 (stereo not given)	x	x	4.8%	x	x
COc1cc(C2Nc3cccc4cccc(c34)N2)cc(OC)c1OC(C)=O	12.6µM*	u	2.5%	u	u
Cc1cc(Oc2cc(NN3CCCCC3)c([N+](=O)[O-])cc2[N+](=O)[O-])c(C(=O)c2ccccc2)cc1Cl	u	u	-0.5%	-15.7%	u
Cc1cc(C)c(-c2nc3ccccc3s2)[nH]1	50.1µM*	-21.2%	9.8%	-2.0%	-22.9%
O=[N+]([O-])c1ccccc1S(=O)(=O)N1CCN(Cc2ccc3c(c2)OCO3)CC1	10µM*	-27.1%[11.4 µM]	0.6%	15.8µM*	50.1µM*
